# Experiments:
# [1] = biological target: Sphingosine kinase 1 (Homo sapiens) (UniProt Q9NYA1); settings: at 1 µM;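 further: mean SPHK1 inhibition value reported from the GSK PKIS kinase panel screen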
# [2] = biological target: T1, Sphingosine kinase 2 (Homo sapiens) (UniProt Q9NRA0); settings: at 0.1 µM
# T1 sequence (whole entry): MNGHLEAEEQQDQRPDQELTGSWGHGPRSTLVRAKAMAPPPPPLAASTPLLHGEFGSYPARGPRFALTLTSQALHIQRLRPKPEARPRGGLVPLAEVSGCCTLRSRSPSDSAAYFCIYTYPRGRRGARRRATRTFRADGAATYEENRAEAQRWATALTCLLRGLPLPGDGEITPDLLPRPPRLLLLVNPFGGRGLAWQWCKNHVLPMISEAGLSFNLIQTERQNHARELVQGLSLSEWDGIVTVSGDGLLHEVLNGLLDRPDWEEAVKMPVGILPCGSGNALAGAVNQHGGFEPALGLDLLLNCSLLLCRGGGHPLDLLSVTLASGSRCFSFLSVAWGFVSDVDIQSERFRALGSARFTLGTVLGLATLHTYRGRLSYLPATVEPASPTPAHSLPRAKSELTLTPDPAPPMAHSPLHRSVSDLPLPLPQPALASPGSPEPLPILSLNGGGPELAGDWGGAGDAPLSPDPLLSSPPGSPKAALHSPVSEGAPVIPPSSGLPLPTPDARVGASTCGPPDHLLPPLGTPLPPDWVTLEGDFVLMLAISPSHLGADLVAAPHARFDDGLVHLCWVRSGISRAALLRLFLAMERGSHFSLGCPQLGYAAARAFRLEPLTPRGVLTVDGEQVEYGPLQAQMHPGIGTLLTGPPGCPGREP
# [3] = biological target: T1, Sphingosine kinase 2 (Homo sapiens); settings: at 1 µM
# [4] = biological target: Casein kinase II subunit alpha (Homo sapiens) (UniProt P68400); settings: at 0.1 µM
# Chain of Casein kinase II subunit alpha (Homo sapiens) (P68400 whole entry, looked up): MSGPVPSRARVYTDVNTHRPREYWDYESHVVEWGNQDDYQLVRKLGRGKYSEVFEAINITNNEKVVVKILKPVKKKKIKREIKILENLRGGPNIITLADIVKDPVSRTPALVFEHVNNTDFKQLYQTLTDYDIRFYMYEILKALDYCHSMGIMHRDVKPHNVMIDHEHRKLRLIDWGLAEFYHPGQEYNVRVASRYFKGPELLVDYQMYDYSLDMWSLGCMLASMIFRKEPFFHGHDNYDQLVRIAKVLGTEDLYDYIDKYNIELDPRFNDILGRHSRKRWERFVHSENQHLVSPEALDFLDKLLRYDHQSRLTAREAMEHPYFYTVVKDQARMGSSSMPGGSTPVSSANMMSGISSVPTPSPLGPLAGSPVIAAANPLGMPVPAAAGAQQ
# [5] = biological target: Casein kinase II subunit alpha (Homo sapiens) (UniProt P68400); settings: at 1 µM
# [6] = biological target: T2, Inhibitor of nuclear factor kappa-B kinase subunit alpha (Homo sapiens) (UniProt O15111); settings: at 0.1 µM
# T2 sequence (whole entry): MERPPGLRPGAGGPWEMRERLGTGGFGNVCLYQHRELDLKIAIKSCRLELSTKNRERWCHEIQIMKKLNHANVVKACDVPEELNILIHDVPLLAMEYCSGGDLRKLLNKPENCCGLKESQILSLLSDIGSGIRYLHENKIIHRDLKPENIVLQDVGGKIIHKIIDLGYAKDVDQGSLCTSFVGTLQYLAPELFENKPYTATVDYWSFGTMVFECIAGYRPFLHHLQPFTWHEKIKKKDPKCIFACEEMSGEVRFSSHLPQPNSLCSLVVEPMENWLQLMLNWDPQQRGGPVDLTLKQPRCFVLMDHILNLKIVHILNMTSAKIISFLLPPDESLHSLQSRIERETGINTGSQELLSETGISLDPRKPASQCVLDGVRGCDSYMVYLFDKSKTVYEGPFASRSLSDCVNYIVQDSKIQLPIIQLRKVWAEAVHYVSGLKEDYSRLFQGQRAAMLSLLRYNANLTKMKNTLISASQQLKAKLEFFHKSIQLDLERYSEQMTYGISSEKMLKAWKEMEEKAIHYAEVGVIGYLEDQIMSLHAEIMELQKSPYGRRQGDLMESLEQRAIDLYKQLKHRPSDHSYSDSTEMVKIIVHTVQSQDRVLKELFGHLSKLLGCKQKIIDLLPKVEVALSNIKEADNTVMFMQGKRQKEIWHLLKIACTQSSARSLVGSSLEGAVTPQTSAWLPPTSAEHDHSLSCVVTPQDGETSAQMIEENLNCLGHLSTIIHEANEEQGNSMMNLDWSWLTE
# [7] = biological target: T2, Inhibitor of nuclear factor kappa-B kinase subunit alpha (Homo sapiens); settings: at 1 µM
# [8] = biological target: T3, Inhibitor of nuclear factor kappa-B kinase subunit beta (Homo sapiens) (UniProt O14920); settings: at 0.1 µM
# T3 sequence (whole entry): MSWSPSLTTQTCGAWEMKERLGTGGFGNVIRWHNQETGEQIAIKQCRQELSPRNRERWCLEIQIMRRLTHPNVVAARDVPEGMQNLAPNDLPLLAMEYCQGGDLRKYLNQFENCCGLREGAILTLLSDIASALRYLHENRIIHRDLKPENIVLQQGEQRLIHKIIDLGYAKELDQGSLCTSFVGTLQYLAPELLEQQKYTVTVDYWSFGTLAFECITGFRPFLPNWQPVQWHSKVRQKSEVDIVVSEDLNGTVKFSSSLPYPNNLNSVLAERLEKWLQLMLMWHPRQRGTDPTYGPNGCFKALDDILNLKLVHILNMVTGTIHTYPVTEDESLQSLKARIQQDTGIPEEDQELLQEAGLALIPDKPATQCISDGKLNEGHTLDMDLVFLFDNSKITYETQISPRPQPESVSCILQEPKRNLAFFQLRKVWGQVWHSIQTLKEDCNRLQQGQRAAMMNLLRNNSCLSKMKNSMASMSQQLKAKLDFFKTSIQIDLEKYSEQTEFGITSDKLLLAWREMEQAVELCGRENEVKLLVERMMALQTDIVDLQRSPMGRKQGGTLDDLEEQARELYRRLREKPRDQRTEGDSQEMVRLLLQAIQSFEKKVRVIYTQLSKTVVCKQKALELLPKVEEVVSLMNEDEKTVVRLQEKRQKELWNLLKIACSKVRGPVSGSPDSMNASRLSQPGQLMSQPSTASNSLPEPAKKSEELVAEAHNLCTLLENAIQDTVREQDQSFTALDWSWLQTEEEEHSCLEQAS
# [9] = biological target: T3, Inhibitor of nuclear factor kappa-B kinase subunit beta (Homo sapiens); settings: at 1 µM
# [10] = biological target: T4, Inhibitor of nuclear factor kappa-B kinase subunit epsilon (Homo sapiens) (UniProt Q14164); settings: at 0.1 µM
# T4 sequence (whole entry): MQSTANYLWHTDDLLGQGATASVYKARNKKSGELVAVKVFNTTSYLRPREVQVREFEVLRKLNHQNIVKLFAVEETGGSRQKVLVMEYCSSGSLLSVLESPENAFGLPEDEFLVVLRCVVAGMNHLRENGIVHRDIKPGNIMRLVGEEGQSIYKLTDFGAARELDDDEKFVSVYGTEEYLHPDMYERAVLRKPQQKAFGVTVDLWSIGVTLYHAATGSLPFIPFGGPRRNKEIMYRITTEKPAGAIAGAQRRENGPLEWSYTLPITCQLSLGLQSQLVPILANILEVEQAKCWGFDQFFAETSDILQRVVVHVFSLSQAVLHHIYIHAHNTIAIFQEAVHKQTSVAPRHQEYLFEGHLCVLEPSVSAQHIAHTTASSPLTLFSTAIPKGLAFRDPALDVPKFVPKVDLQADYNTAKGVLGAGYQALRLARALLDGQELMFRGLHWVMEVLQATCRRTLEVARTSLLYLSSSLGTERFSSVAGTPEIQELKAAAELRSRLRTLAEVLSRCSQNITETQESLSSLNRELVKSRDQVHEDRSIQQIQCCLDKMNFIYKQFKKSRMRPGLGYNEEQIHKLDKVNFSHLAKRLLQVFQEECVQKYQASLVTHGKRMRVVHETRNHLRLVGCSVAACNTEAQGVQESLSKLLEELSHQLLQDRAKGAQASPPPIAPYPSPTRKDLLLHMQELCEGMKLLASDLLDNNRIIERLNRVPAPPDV
# [11] = biological target: T4, Inhibitor of nuclear factor kappa-B kinase subunit epsilon (Homo sapiens); settings: at 1 µM
# [12] = biological target: T5, Serine/threonine-protein kinase Nek1 (Homo sapiens) (UniProt Q96PY6); settings: at 0.1 µM
# T5 sequence (whole entry): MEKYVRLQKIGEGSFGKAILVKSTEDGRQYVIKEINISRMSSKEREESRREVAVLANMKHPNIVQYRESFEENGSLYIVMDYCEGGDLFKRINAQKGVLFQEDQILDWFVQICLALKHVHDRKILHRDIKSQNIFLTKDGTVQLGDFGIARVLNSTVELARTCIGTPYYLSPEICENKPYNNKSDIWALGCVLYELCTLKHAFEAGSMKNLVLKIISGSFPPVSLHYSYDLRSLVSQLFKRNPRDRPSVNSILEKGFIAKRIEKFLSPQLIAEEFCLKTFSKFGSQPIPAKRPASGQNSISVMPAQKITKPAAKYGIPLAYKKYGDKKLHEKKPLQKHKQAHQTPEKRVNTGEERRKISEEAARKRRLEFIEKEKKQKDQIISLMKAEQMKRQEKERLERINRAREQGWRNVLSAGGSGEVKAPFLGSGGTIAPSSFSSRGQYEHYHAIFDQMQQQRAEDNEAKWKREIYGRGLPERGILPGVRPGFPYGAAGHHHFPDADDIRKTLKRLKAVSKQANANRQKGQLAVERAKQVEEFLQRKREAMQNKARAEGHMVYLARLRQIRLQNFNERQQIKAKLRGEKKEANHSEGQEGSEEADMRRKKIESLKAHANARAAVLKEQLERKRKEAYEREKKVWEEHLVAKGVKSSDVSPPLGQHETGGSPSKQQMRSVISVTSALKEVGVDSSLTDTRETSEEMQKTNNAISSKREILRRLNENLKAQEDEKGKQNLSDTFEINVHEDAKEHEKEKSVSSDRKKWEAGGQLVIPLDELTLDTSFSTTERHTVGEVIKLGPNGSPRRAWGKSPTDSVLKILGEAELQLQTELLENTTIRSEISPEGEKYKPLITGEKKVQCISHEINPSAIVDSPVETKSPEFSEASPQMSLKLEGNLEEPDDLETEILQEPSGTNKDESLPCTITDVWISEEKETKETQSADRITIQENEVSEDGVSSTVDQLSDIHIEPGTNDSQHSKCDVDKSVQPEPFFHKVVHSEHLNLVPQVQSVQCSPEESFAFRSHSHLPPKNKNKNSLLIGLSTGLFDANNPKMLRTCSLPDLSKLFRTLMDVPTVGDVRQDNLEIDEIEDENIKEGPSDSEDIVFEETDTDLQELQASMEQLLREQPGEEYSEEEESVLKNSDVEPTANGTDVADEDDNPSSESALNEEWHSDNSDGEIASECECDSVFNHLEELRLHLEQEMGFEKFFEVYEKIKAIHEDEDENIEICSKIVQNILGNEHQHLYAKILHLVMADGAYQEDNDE
# [13] = biological target: T5, Serine/threonine-protein kinase Nek1 (Homo sapiens); settings: at 1 µM
# [14] = biological target: T6, Serine/threonine-protein kinase Nek2 (Homo sapiens) (UniProt P51955); settings: at 0.1 µM
# T6 sequence (whole entry): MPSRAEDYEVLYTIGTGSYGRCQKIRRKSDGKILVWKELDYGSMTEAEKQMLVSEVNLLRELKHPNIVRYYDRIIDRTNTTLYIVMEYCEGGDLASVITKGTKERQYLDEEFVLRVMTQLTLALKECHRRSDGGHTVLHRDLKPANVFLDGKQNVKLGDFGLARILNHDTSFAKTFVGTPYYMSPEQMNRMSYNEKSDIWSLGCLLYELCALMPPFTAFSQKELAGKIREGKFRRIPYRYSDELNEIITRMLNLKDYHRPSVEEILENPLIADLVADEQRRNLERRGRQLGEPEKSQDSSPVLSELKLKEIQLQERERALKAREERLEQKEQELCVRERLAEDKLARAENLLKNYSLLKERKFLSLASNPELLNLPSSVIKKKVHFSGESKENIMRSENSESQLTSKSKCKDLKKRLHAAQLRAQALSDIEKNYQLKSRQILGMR
# [15] = biological target: T6, Serine/threonine-protein kinase Nek2 (Homo sapiens); settings: at 1 µM
# [16] = biological target: Serine/threonine-protein kinase Nek6 (Homo sapiens) (UniProt Q9HC98); settings: at 0.1 µM
# Chain of Serine/threonine-protein kinase Nek6 (Homo sapiens) (Q9HC98 whole entry): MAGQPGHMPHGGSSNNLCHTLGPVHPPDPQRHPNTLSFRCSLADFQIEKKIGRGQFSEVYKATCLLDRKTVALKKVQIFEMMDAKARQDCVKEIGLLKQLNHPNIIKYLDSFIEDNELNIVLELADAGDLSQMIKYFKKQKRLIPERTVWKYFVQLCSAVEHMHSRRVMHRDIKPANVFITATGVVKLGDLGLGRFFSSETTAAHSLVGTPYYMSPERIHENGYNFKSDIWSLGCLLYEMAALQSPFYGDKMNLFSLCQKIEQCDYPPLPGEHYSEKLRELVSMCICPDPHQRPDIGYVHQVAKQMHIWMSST
# [17] = biological target: Serine/threonine-protein kinase Nek6 (Homo sapiens) (UniProt Q9HC98); settings: at 1 µM
# [18] = biological target: Serine/threonine-protein kinase Nek7 (Homo sapiens) (UniProt Q8TDX7); settings: at 0.1 µM
# Chain of Serine/threonine-protein kinase Nek7 (Homo sapiens) (Q8TDX7 whole entry, looked up): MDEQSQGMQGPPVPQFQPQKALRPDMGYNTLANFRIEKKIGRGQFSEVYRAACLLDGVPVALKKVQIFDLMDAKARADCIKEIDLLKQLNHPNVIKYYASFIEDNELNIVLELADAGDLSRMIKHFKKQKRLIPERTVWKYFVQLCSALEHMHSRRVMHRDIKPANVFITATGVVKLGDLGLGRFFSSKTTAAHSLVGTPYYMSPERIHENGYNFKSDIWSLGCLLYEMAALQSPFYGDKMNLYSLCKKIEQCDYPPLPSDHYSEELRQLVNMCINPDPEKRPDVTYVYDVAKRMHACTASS
# [19] = biological target: Serine/threonine-protein kinase Nek7 (Homo sapiens) (UniProt Q8TDX7); settings: at 1 µM
# [20] = biological target: T7, Serine/threonine-protein kinase Nek9 (Homo sapiens) (UniProt Q8TD19); settings: at 0.1 µM;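 further: reported value is the mean percent inhibition of NEK9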
# T7 sequence (whole entry): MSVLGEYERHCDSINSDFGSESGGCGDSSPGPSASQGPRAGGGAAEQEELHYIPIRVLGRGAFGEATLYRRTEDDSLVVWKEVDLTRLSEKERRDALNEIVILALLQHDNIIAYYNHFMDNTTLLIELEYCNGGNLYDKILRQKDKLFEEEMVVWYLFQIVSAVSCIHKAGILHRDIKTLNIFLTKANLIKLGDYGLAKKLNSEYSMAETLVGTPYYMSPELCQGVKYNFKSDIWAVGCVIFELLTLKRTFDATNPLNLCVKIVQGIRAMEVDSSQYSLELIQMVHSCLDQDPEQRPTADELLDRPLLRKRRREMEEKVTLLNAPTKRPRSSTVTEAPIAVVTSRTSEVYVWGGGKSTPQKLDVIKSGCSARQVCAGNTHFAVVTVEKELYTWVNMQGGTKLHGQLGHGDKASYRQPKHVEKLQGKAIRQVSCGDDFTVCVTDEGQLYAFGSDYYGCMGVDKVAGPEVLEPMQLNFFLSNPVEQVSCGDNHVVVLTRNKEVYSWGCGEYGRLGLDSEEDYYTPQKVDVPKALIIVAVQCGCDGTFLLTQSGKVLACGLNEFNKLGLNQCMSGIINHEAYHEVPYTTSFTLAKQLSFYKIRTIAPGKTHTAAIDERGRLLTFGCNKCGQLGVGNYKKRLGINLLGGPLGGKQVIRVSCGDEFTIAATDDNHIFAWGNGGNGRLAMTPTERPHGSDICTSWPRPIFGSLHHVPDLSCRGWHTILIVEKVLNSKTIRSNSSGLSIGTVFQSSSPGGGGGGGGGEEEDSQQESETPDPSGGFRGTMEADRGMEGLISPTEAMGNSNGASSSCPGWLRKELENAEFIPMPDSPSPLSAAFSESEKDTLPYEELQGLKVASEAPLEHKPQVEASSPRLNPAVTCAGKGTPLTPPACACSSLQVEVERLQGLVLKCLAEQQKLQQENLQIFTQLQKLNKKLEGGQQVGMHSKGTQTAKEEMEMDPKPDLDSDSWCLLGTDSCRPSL
# Chain of Sphingosine kinase 1 (Homo sapiens) (Q9NYA1 whole entry): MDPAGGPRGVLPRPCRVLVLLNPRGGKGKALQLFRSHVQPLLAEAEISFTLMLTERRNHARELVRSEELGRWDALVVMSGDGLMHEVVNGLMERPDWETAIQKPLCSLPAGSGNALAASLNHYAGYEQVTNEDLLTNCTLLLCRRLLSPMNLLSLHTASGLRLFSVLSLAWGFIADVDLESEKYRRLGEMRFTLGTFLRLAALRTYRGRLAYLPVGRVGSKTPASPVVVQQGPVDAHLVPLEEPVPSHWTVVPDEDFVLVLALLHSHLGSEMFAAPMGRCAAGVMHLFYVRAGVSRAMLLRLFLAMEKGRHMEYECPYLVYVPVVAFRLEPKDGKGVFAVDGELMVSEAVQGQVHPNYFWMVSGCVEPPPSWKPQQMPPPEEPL
smiles,measurement,setting,value
c1cnn2ncc(-c3ccnc(NCCCN4CCOCC4)n3)c2c1,inhibition,[1],-3.67%
same,inhibition,[2],2.35%
same,inhibition,[3],0%
same,inhibition,[4],1.83%
same,inhibition,[5],4.66%
same,inhibition,[6],8.06%
same,inhibition,[7],9.01%
same,inhibition,[8],5.79%
same,inhibition,[9],4.44%
same,inhibition,[10],9.87%
same,inhibition,[11],13.4%
same,inhibition,[12],1.91%
same,inhibition,[13],0.27%
same,inhibition,[14],4.15%
same,inhibition,[15],4.3%
same,inhibition,[16],0.45%
same,inhibition,[17],2.66%
same,inhibition,[18],5.96%
same,inhibition,[19],1.47%
same,inhibition,[20],14.8%

# — ChEMBL document CHEMBL1961873, “Compounds: GSK PKIS; Assays: Nanosyn kinase panel” (2012)
